B2AR arrestin – recruits beta-arrestin to the human beta2-adrenergic receptor | P07550 | beta-arrestin recruitment to beta2AR, cell-based reporter | Potency, µM (doses to about 46.1 µM), usual class: activators | actives 0.02% (n = 330,000) | AID 492947; note: nearly all actives have a fitted effect of over 65% in size
Mito fusion yeast – mitochondrial division inhibition or fusion activation; actives 0.23% (n = 320,000); S. cerevisiae fusion-defective mutant growth rescue, CellTiterGlo 48 h; Potency, µM (titrated, usually from 46.1 µM), most hits filed as activators; note: nearly all actives have a fitted effect of over 45% in size
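Yeast fusion mutant, YPEG (non-fermentable carbon), compound, 48 h at 37C non-permissive; CellTiterGlo added, 10 min RT, luminescence read. Rescued growth = division inhibition.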
ERG-DNA inh – blocks human ERG Ets domain binding to DNA. actives 0.028% (n = 370,000). fluorescence polarization, His-ERG Ets domain / labelled DNA. Potency, µM (doses to about 76.9 µM), usual class: inhibitors. P11308; active = well fitted inhibition curve with a large enough effect in the polarisation, with a control signal flat; inconclusive = small, poorly fitted or top-dose-only effect, or effect the other way, or a change in a side signal; inactive = no such curve, though single readings can be large or run the other way; the % refers to the polarisation;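 note: polarization taken with two DNA probes labelled with fluorescein and Texas red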
Target sequence (P11308 whole entry, looked up, the tested form may be a part): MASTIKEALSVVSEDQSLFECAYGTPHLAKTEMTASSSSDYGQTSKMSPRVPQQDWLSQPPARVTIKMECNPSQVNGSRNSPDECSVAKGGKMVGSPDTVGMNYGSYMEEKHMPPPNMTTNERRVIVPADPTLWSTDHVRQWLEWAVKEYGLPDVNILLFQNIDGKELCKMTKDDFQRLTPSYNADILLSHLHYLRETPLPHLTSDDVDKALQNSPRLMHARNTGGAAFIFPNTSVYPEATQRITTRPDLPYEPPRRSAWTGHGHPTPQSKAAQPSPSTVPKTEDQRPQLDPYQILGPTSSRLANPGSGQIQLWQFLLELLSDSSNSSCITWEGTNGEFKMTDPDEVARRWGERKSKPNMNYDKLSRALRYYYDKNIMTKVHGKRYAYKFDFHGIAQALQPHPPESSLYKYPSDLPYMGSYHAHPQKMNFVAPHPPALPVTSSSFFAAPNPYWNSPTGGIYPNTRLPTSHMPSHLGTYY
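His-tagged ERG Ets domain (1 uM in the protein solution; 300mM KCl, 50mM Tris-HCl, 1mM EDTA, 1mM DTT, pH 7.5) received compound, then a probe mix of 5 nM fluorescein-DNA and 100nM Texas-615-DNA. Fluorescence polarization was read for both dyes.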
BRCA1 expr up – BRCA1 expression activation; MCF7-BRCA1-FFLuc reporter, luminescence, 48 h; response scale: scaled: vehicle 0%, 10 µM genistein 100%; Potency, µM (highest dose often 46.1 µM), actives largely listed as activators; actives 1.1% (n = 380,000); note: nearly all actives have a fitted effect of over 80% in size
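Luminescence from a BRCA1-driven firefly luciferase in MCF7 cells was the read-out, taken 15 min after substrate addition following 48 h compound exposure at 37 °C. Data were normalized to a 10 microM genistein control and DMSO vehicle.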
Of the large screens only hits and unclear results are named; the others gave an inactive call; ! = a repeat was not active. Shown are actives, neighbours in structure and some others; about 1.2% of the full set was active somewhere. Unless noted, calls come from the whole dose curve; as a rule, active = well fitted curve in the direction sought with a large enough effect; inconclusive = small, poorly fitted or top-dose-only effect, or another doubt; inactive = no such curve, though single readings can be large; an effect the other way counts as inactive or inconclusive.

Nc1ccc2ccc3cccc[n+]3c2c1	none
CC(C)CC(=O)Nc1ccc(C(=O)Cn2c(=O)oc3ccccc32)cc1	Mito fusion yeast inconclusive
COc1ccc(NC(=O)N2CCC3(CC2)OCCO3)cc1OC	none
Cc1nn(CC(C)C)c(Cl)c1C(=O)NC1CCC(C)CC1 (configuration not stated)	BRCA1 expr up 3.16µM
COc1cc(CC2C(=O)N(C)C(=O)N(C)C2=O)ccc1OCc1ccccc1	BRCA1 expr up 12.6µM
CN(C(=O)CNC(=O)OCc1ccccc1)c1ccc(Br)cc1C(=O)c1ccccc1Cl	Mito fusion yeast 12.6µM
Cc1nn(Cc2ccccc2Cl)c(Cl)c1C(=O)OCC(=O)NC(=O)NC1CCCCC1	Mito fusion yeast inconclusive
CCCCCCCCCCCCCC(=O)O[C@@H]1[C@@H](C)[C@@]2(O)[C@@H](C=C(CO)C[C@@]3(O)C(=O)C(C)=C[C@@H]23)C2C(C)(C)[C@@]21OC(C)=O (some centres not stated)	Mito fusion yeast 16.4µM (no result: B2AR arrestin, ERG-DNA inh, BRCA1 expr up)
COC[C@H]1OC(=O)c2coc3c2[C@@]1(C)C1=C(C3=O)C2CCC(=O)[C@@]2(C)C[C@H]1OC(C)=O (some centres not stated)	none (no result: B2AR arrestin, ERG-DNA inh)
COc1cccc(-n2c(/C=C/c3cccc(C)c3)nc3ccccc3c2=O)c1	ERG-DNA inh 28.2µM (no result: B2AR arrestin, Mito fusion yeast, BRCA1 expr up)
COC1=C(C)C(=O)c2c(c(COC(N)=O)c3n2C[C@@H]2[C@@H]3N2C)C1=O (some centres not stated)	none (no result: B2AR arrestin, Mito fusion yeast, ERG-DNA inh)
COc1cccc(NC(=O)N2CCC3(CC2)OCCO3)c1	BRCA1 expr up 11.2µM
N#CCCN	none (no result: B2AR arrestin, ERG-DNA inh, BRCA1 expr up)
CN(C)c1ccc(N=Nc2ccccc2)cc1	BRCA1 expr up 10µM (no result: B2AR arrestin, Mito fusion yeast, ERG-DNA inh)
COc1cc2c(cc1O)CC[C@@H]1[C@@H]2CC[C@]2(C)[C@@H](O)CC[C@@H]12	Mito fusion yeast 20.6µM!
COc1cccc(-n2c(/C=C/c3ccccc3O)nc3ccccc3c2=O)c1	none (no result: B2AR arrestin, Mito fusion yeast, BRCA1 expr up)
NC(N)=NOCCC(N)C(=O)O (configuration not stated)	none (no result: B2AR arrestin, ERG-DNA inh, BRCA1 expr up)
Cc1cccc(OCCNc2ncccc2[N+](=O)[O-])c1	BRCA1 expr up 11.2µM (no result: B2AR arrestin, Mito fusion yeast, ERG-DNA inh)
C[n+]1c(-c2ccccc2)c2cc(N)ccc2c2ccc(N)cc21	ERG-DNA inh 14.1µM
Cc1nc(-c2ccc(Cl)cc2)sc1C1(C)CC(c2ccccc2)=NO1 (configuration not stated)	BRCA1 expr up 11.2µM (no result: B2AR arrestin, Mito fusion yeast)
O=C(CN1CCOCC1)c1ccc2ccccc2c1	none (no result: B2AR arrestin, Mito fusion yeast, ERG-DNA inh)
Cc1cc2ccccc2n1CCNC(=O)Cc1ccccc1	ERG-DNA inh 35.5µM
CCCOP(=O)(OCCC)C(Nc1ccc(C(C)C)cc1)c1ccc([N+](=O)[O-])cc1 (configuration not stated)	none
CN1C(=O)C(Cc2ccc(OCc3ccccc3)cc2)C(=O)N(C)C1=O	none
C[n+]1c(-c2ccccc2)cc(-c2ccc(Cl)cc2)cc1-c1ccccc1	none
